# In the library only some 12% were active in any assay of this set; here they are far more common.
# NS1 inh: qHTS Assay for Inhibitors of Influenza NS1 Protein Function; Potency, µM (doses to about 46.1 µM); 270,000 tested, 0.4% active; calls by dose curve; also: actives are rising curves; nearly all actives have a fitted effect of over 50% in size
#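 S. cerevisiae expressing influenza A NS1, grown in glucose, washed, then diluted 1:100 into pH 6.0 -URA galactose medium with 23 nl compound. Growth recovery read as OD600; NS1-free strain serves as control.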
# Pf growth 96h: Primary qHTS for delayed death inhibitors of the malarial parasite plastid, 96 hour incubation. P. falciparum luciferase reporter growth, 96 h. Potency, µM (doses to about 28.7 µM), hits mostly inhibitors. 320,000 tested, 6.9% active
#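 Compounds incubated with erythrocytes infected by luciferase-expressing P. falciparum (2% hematocrit, 0.05% parasitemia final) for 96 hours, 37 C in 5% CO2. Growth inhibition scored as decreased luciferase luminescence.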
# Pf growth 48h: Primary qHTS for delayed death inhibitors of the malarial parasite plastid, 48 hour incubation; 310,000 tested, 5.9% active; P. falciparum luciferase growth in erythrocytes, 48 h; Potency, µM (series often up to 28.7 µM), actives largely listed as inhibitors
#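 Compounds are pin-transferred into medium, infected erythrocytes (2% hematocrit, 0.1% parasitemia final) are added, and plates sit one parasite generation at 37 C in 5% CO2. Detection reagent is then added and luminescence measured.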
# AMA1 RON2 block: qHTS for Inhibitors of AMA1-RON; Towards Development of Antimalarial Drug Lead: Primary Screen; Plasmodium falciparum AMA1 (3D7) - RON2 peptide interaction; AlphaScreen AMA1-biotinylated RON2 peptide binding; Potency, µM (top dose mostly 58.2 µM), hits mostly inhibitors; 360,000 tested, 0.2% active; AID 720542, 2013; also: nearly all actives have a fitted effect of over 45% in size
#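 AMA1 (3D7) with his tag at 25 nM final met compounds first, then biotinylated RON2 peptide at 25 nM; detection used donor plus acceptor beads, 10 µg/mL apiece, read by AlphaScreen after 30 min at room temperature.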
# HCV inhibitor: qHTS Assay for Inhibitors of Hepatitis C Virus (HCV). Potency, µM (highest dose often 41.8 µM), actives largely listed as inhibitors. Huh7.5.1 HCVcc-Cre infection, luciferase reporter, 44 h. 340,000 tested, 3.4% active
#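 Infectious HCVcc-Cre (~0.5 moi) was added to cells just after compound, with cells seeded 4 h earlier at 1,000 per well. Luciferase activity after 44 h culture reported infection; substrate was incubated 15 min at room temperature before reading.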
# SARS PLP yeast: qHTS of Yeast-based Assay for SARS-CoV PLP. S. cerevisiae expressing SARS-CoV PLpro, growth rescue. 330,000 tested, 0.19% active. Potency, µM (highest dose often 32.9 µM), usual class: activators; calls by dose curve; also: nearly all actives have a fitted effect of over 55% in size
# A number is an active result; n = inactive; u = inconclusive; x = no result given; ! = a repeat was not active; [ ] = another dose, or the depositor's remark. Unless noted, calls follow the shape of the dose curve; as a rule, active = well fitted curve in the direction sought with a large enough effect; inconclusive = small, poorly fitted or top-dose-only effect, or another doubt; inactive = no such curve, though single readings can be large; an effect the other way counts as inactive or inconclusive.
SMILES,NS1 inh,Pf growth 96h,Pf growth 48h,AMA1 RON2 block,HCV inhibitor,SARS PLP yeast
Cc1nnc(NC(=O)c2nc(S(=O)(=O)Cc3ccccc3)ncc2Cl)s1,n,n,n,n,10µM,n
CCC(c1nnnn1CCOC)N(Cc1ccc(C)cc1)Cc1cc2cc(OC)ccc2[nH]c1=O (configuration not stated),n,n,10.4µM,n,n,n
COc1ccc(CCC(=O)Nc2c(-c3ccc(N(C)C)cc3)[nH][nH]c2=O)cc1,x,x,x,n,x,x
CC(C)C(=O)Nc1cc2c3c(c1)CCN3C(=O)CC2,n,n,n,n,n,n
CN(C)c1ccc2nc3ccc(=[N+](C)C)cc-3sc2c1,x,0.0067µM!,0.0067µM,n,u,n
CCOc1cc(CNCCCN2CCOCC2)cc(Br)c1OCc1ccccc1Cl,n,u,u,n,3.5µM,n
Cc1nc(NCCCN2CCOCC2)c2cnn(-c3ccccc3)c2n1,x,x,x,n,n,x
O=C1c2ccccc2C(=O)c2c(NC(=O)c3ccc4c5c(ncnc35)-c3ccccc3C4=O)cccc21,n,x,x,x,x,x
O=C(CCCn1c(=S)[nH]c2cc3c(cc2c1=O)OCO3)N1CCN(c2ccccc2F)CC1,n,u,n,n,u,n
Cc1noc(C)c1NC(=O)N(C)C[C@@H]1Oc2ccc(NC(=O)C3CCCCC3)cc2C(=O)N([C@@H](C)CO)C[C@H]1C,x,x,x,n,n,n
O=C(NNC(=S)NC1CCCCC1)c1ccc(Cl)s1,n,n,n,n,n,n
O=C(CNC(=O)c1cccs1)Nc1ccc(N2CCOCC2)cc1,x,n,n,n,n,n
Cc1cc2oc(=O)cc(CN3CCCCC3C)c2cc1C (configuration not stated),n,9.3µM,10µM,n,n,n
Cc1cc(C(=O)C(C)OC(=O)c2ccc(NC(=O)CC#N)cc2)c(C)n1-c1ccccc1 (configuration not stated),x,8.3µM,13µM,n,u,n
CCOc1ccc2cc(C3CC(c4ccco4)=NN3S(C)(=O)=O)c(=O)[nH]c2c1 (configuration not stated),n,n,n,n,n,n
O=C(c1ccc(Cn2cc(Cl)c([N+](=O)[O-])n2)cc1)N1CCN(Cc2ccccc2)CC1,n,n,n,n,11.2µM,n
C#CCOCCOCCOCCNc1nc(N2CCOCC2)nc(N2CCN(C(=O)CCCCCCCCCCNC(=O)[C@@H](CCSC)n3cc(CCO)nn3)CC2)n1,x,u,0.66µM,n,n,n
C/C(=N/NS(=O)(=O)c1cc(C)ccc1C)c1ccncc1,n,12µM,n,n,n,n
Cc1ccc(Sc2c(C)[nH]n(C(C)(C)C)c2=O)cc1,n,n,n,n,n,n
CCc1ccc(-c2cc(C)no2)cc1S(=O)(=O)N1CCN(c2cccc(C)c2C)CC1,n,12µM,5.2µM,n,n,n
Cc1nnc(SCC(=O)NC2CCCC(C)C2C)n1N (configuration not stated),x,x,x,n,n,n
CCn1c(=O)c2ccccc2n(CC(=O)NC2CCCCC2)c1=O,n,n,n,n,n,n
Cc1cc(OCC(O)CN2CCCC2)ccc1C(C)C (configuration not stated),n,n,u,n,n,n
O=C(NC1CCN(Cc2ccccc2)CC1)c1cc(S(=O)(=O)Nc2ccc(F)cc2)ccc1Cl,x,9.28µM,9.28µM,n,u,n
CC1CCN(Cc2cc(=O)oc3ccc4ccccc4c23)CC1,n,8.3µM,7.4µM,n,n,n
SMILES,NS1 inh,Pf growth 96h,Pf growth 48h,AMA1 RON2 block,HCV inhibitor,SARS PLP yeast
Cc1cnc2c(N)cc(C)c(C)c2c1,x,x,x,n,x,x
COc1ccc(C(=O)c2oc3ccc(OC)cc3c2NC(C)=O)cc1,x,n,n,n,u,n
O=C(NCCN1CCOCC1)Nc1ccc(Cl)cc1,n,4.7µM,n,n,n,n
COc1ccc(CC(=O)Nc2ccc(S(=O)(=O)Nc3ncccn3)cc2)cc1,n,x,n,n,n,n
CC(C)Cn1c(/C=N/Nc2nc3ccccc3[nH]2)nc2ccccc21,n,0.47µM,3.7µM,n,2.5µM,n
O=C(C[n+]1cc(-c2ccc(F)cc2)n2c1CCC2)Nc1nc(-c2ccccc2)cs1,n,u,u,n[2.32 µM],u,n
C#C[C@]1(O)CC[C@H]2[C@@H]3CCC4=Cc5nc6nc7ccccc7n6cc5C[C@]4(C)[C@H]3CC[C@@]21C,x,5.2µM,3.7µM,n,u,x
NC(=O)c1ccc(N2CCN(c3ccccc3O)CC2)c([N+](=O)[O-])c1,n,n,n,n,n,n
COc1cccc(C(=O)NNc2c3ccccc3nc3ccccc23)c1,n,12µM,u,u,u,n
N#CNc1nc(O)cc(=O)[nH]1,n,n,n,n,n,n
Cc1cc2c(c(=O)n1-c1ccccc1)C1O[C@](c3ccsc3)(Cc3cc(C#N)ccc31)O2,n,n[5.75 µM],u,x,x,n[6.58 µM]
C=CCN(CC=C)CCCOc1ccc(Br)cc1Cl,n,n,n,n,n,n
Cc1c(NS(=O)(=O)c2ccc3nc(COc4ccccc4Cl)[nH]c3c2)c(=O)n(-c2ccccc2)n1C,x,u,u,n,n,n
CCCCn1c(N)c(N(CC(C)C)C(=O)c2ccc(S(=O)(=O)N3CCCCCC3)cc2)c(=O)[nH]c1=O,x,u,u,n,n,n
COc1ccc(-c2nc3ccccc3nc2-c2ccc(OC)c(OC)c2)cc1OC,n,n,u,n,n,n
Cc1cc(O)c2c(c1O)C(=O)[C@]13C(=C2O)C(=O)[C@@H]2[C@@H](O)[C@H]1[C@@H]1[C@H](O)[C@H]3C(=O)C3=C(O)c4c(O)cc(C)c(O)c4C(=O)[C@]312,x,x,x,n,5µM,n
CN1CCC(OC(=O)c2ccc(Cl)cc2Cl)CC1,n,7.38µM,n,n,u,n
COc1ccc(CNC(=O)C(=O)NCC2CCCO2)cc1 (configuration not stated),n,n,n,n,n,n
Cc1c(C(=O)N2CCN(c3ccccc3F)CC2)sc2nc(-c3ccccc3)cn12,n,1.9µM,n,n,u,n
Cc1ccc(C)c(S(=O)(=O)NCc2ccc(C(=O)NCc3ccco3)cc2)c1,n,9.28µM,u,n,n,n
Cc1ccc(C(=O)NCCc2cc3ccc(C)c(C)c3[nH]c2=O)cc1[N+](=O)[O-],n,u,n,n,n,n
